The test in a line: binders of probe aHhip on microarray, primary screen, stem cell growth factor project, biochemical, small-molecule microarray, fluorescence 635/667 (AID 1087).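 Note: score merges spot fluorescence at 667nm with spot signal to noise ratio.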 Particulars: higher = more signal.
With `CCCNC(=O)[C@@]1(Sc2ccc(C)cc2)CC(=O)N(Cc2ccccc2Cl)[C@@H]1c1ccc(CO)cc1`, the composite z-score was -0.0672.
Under `C[C@H]1COC(=O)[C@H](Cc2ccccc2)NC(=O)[C@@H](C)COC(=O)[C@H](Cc2ccccc2)NC1=O` stands -0.0994.
As to `CC(C)N1CC=CC23O[C@@H]4/C=C\CCCOC(=O)C4[C@H]2C(=O)N(CCO)[C@@H]3C1=O` (stereo partly specified), the composite z-score was -0.257.
The value for `COC(=O)[C@@]1(Cc2ccc(OC)cc2)[C@H]2c3cc(C(=O)N(C)C)n(CCc4ccc(OC)c(Br)c4)c3C[C@H]2CN1C(=O)c1ccccc1` was -0.0489; that for `COCCOC(=O)N1C(=O)[C@@]2(c3cc(C#CCCO)ccc31)[C@H](c1ccc(O)cc1)N1[C@H](c3ccccc3)[C@H](c3ccccc3)OC(=O)[C@H]1[C@@H]2C(=O)Nc1nc2ccccc2s1` was -0.16; that for `C=CC[C@]1(C(=O)N2CCCCC2)N=C(c2ccc(OCCCO)cc2)O[C@H]1c1ccccc1N=[N+]=[N-]` was -0.0237.
On to `CCCC=C(CCC)[C@@H](NS(=O)(=O)c1cccc(C(F)(F)F)c1)c1ccc(C(=O)OC)cc1`, for which the composite z-score was 0.171.
Under `COc1ccc([Si](C)(C)[C@@H]2[C@@H](CC(=O)N(CCO)Cc3ccccc3)O[C@]3(C(=O)N(Cc4cccc(N5CCC5=O)c4)c4ccccc43)[C@H]2C)cc1` stands 0.0373; under `COc1cc([C@@H]2N[C@H](C(=O)O)Cc3c2[nH]c2ccccc32)cc(OC)c1OC`, 0.338; under `COCC(=C=CC[C@H](O)c1ccc(OCCO)cc1)C[C@H](O)c1ccccn1`, -0.134.
On to `COCCOC(=O)N1C(=O)[C@@]2(c3cc(C#CC4(O)CCCCCC4)ccc31)[C@H](C(=O)N1CCCCCCC1)[C@H]1C(=O)O[C@H](c3ccccc3)[C@H](c3ccccc3)N1[C@@H]2c1ccc(O)cc1`, for which the composite z-score is 1.11.
The value for `C=CCC(OC(C)=O)[C@@H]1[C@@H](N(Cc2cc3ccccc3o2)C(=O)c2ccc(C)cc2)c2cc(OCCCO)ccc2N1C(=O)c1ccc2ccccc2n1` (stereo partly specified) was 0.107; that for `C=C(COC)C(=O)CC[C@H](OC(=O)c1ccccc1-c1ccccc1C(=O)O)c1cccc(OCCO)c1` was -0.0296.
The molecule `CC(C)[Si](OCC[C@H]1O[C@]2(C(=O)N(Cc3ccccc3)c3ccccc32)[C@@H](C)[C@@H]1[Si](C)(C)O)(C(C)C)C(C)C` displayed a composite z-score of 0.0373.
The value for `CO[C@H]1COC(=O)CC=C[C@H](C)[C@@H](OC)COC(=O)CC=C[C@@H]1C` was -0.0994; that for `COCCOC(=O)N1C(=O)[C@@]2(c3cc(C#CC4=CCCCC4)ccc31)[C@H](C(=O)NC[C@H](O)c1ccccc1)[C@H]1C(=O)O[C@H](c3ccccc3)[C@H](c3ccccc3)N1[C@@H]2c1ccccc1OCCO` was 0.259; that for `COc1cc2c(cc1OC)CN(C(=O)[C@H]1[C@@H]3C(=O)O[C@@H](c4ccccc4)[C@@H](c4ccccc4)N3[C@@H](c3ccc(O)cc3)[C@]13C(=O)Nc1ccc(C#CC4(O)CCCCCC4)cc13)CC2` was 2.29.
The value for `CN(C)C(=O)[C@@]1(Cc2ccccc2N=[N+]=[N-])N=C(c2ccc(OCCCO)cc2)O[C@H]1c1ccccc1CN=[N+]=[N-]` was 0.0274; that for `CO[C@H]1COC(=O)[C@@H](C)COC(=O)[C@H](Cc2ccccc2)NC(=O)CC=C[C@H]1C` was 0.0216.
Under `CC(=O)NCCCC[C@@H]1NC(=O)[C@H]2C[C@@H](C(=O)NCCCCCCN(C)C)[C@@H](c3cccc(OCCO)c3)N2C1=O` stands 0.0053; under `C=CCC(OC(C)=O)[C@@H]1[C@@H](N(Cc2ccc(-c3ccccc3)cc2)C(=O)c2ccc(-c3ccccc3)cc2)c2cc(OCCCO)ccc2N1C(=O)Cc1ccc(OC)cc1` (stereo partly specified), -0.189.
As to `COCCCNC(=O)[C@@H]1c2ccccc2C(=O)N(CC23CC4CC(CC(C4)C2)C3)[C@H]1c1ccc(CO)cc1`, the composite z-score amounted to 0.0053.
The value for `C=CCN1C(=O)[C@]2(O[C@H](CCn3cc(CCO)nn3)[C@@H]([Si](C)(C)c3ccc(OC)cc3)[C@@H]2C)c2cc(NC(=O)c3ccc(OC)cc3)ccc21` was 0.176.
Under `C=C(CCCC)/C(=C/C[C@@H](OC(=O)c1ccncc1)c1ccc(CO)o1)c1cnc2ccccc2c1` stands 0.224; under `COC(=O)Cn1c(C(=O)N2CCCC2)cc2c1C[C@H]1CN(C(=O)c3ccccc3)[C@@](Cc3ccc(OC)cc3)(C(=O)OC)[C@@H]21`, 0.151; under `C=C(CCCC)C(=O)CC[C@@H](OC(C)=O)c1ccccc1OCCO`, -0.0645.
Under `CCOC(=O)C[C@H]1[C@H](OC(=O)c2cc3ccccc3oc2=O)[C@@H](NC(=O)C2CCCCC2)c2cc(OCCCO)ccc2N1C(=O)c1ccc2ccccc2n1` stands -0.0645; under `COC(=O)C(CC#Cc1ccc2c(c1)[C@]1(C(=O)N2)[C@H](C(=O)N2CCCCCCC2)[C@H]2C(=O)O[C@H](c3ccccc3)[C@H](c3ccccc3)N2[C@@H]1c1ccc(O)cc1)C(=O)OC`, -0.306; under `C=C[C@H](OC)[C@@H](OC(=O)Nc1ccc(SC)cc1)c1ccc(O)c(F)c1`, 0.109.
With `O=C1O[C@@H](c2ccccc2)[C@@H](c2ccccc2)N2[C@@H](c3ccc(OCCO)cc3)[C@]3(C(=O)Nc4ccc(C#CCCO)cc43)[C@@H](C(=O)N3CCN(c4ncccn4)CC3)[C@H]12`, the composite z-score is -0.171.
The value for `C=CCC(OC(C)=O)[C@@H]1[C@@H](N(Cc2cccc3ccccc23)C(=O)Cc2ccc(F)cc2)c2cc(OCCCO)ccc2N1C(=O)Cc1ccc2ccccc2c1` (stereo partly specified) was -0.167; that for `O=C1O[C@@H](c2ccccc2)[C@@H](c2ccccc2)N2[C@@H](c3ccc(O)cc3)[C@]3(C(=O)Nc4ccc(C#CC5(O)CCCCCC5)cc43)[C@@H](C(=O)Nc3nc4ccccc4s3)[C@H]12` was 1.71; that for `C#CCCCON=C1C[C@@H](O)[C@@H](O)[C@@H]2[C@@H]3C(=O)N(Cc4ccc5c(c4)OCO5)C(=O)[C@@H]3CC[C@@H]12` was 0.0695.
Under `O=C1O[C@H](c2ccccc2)[C@H](c2ccccc2)N2[C@H]1[C@@H](C(=O)NC[C@H](O)c1ccccc1)[C@]1(C(=O)Nc3ccc(C#CC4(O)CCCCCC4)cc31)[C@H]2c1ccc(OCCO)cc1` stands 0.0024; under `CCOC(=O)C1=C[C@@H](c2ccccc2)N(S(=O)(=O)c2ccc(C)cc2)[C@H]1c1ccc(F)cc1`, 0.0139.
The value for `O=[N+]([O-])c1ccc(C[n+]2ccc3ccc(O)cc3c2)o1` was -0.411.

The values above are taken from PubChem BioAssay.
